Structures can show the parent of a compound that is named as a salt. Inconclusive results are not listed. Where a call stands in place of a potency, no number is given. Activity calls are given as the source filed them. Unless noted, calls follow the shape of the dose curve; as a rule, active = well fitted curve in the direction sought with a large enough effect; inconclusive = small, poorly fitted or top-dose-only effect, or another doubt; inactive = no such curve, though single readings can be large; an effect the other way counts as inactive or inconclusive. Peptide text beside a SMILES is read from it. * marks the point of attachment. Tfa = O=C(C(F)(F)F)*
Tests used:
[1] = target: Cytochrome P450 3A4 (Homo sapiens) (UniProt P08684); test: qHTS Assay for Inhibitors and Substrates of Cytochrome P450 3A4 (AID 884); also: nearly all actives have a fitted effect of over 50% in size
Chain of Cytochrome P450 3A4 (Homo sapiens) (P08684 whole entry, looked up): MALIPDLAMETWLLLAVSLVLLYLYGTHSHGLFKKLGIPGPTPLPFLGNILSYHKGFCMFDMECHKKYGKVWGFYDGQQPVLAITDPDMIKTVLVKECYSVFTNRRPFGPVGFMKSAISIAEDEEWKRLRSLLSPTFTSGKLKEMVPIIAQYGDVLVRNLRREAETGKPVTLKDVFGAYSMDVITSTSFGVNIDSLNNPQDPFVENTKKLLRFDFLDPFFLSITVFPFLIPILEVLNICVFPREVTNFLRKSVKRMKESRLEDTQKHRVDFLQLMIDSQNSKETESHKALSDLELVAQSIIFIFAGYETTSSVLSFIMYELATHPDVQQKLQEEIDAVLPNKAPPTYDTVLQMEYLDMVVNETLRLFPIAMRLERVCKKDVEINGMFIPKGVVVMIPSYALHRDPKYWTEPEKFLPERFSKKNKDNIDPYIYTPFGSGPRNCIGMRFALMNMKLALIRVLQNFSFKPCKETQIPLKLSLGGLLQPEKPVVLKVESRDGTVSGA
Outline: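 20 nM human CYP3A4 with 25 uM Luciferin-PPXE (at KM) in 200 mM KPO4, preincubated 10 min with compound; NADPH regeneration started a 60 min RT reaction. Luciferin detected by luminescence, normalized to 57 uM ketoconazole as full inhibition.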

[2] = Confirmation and Secondary Assay for Modulators of Hemoglobin Beta Chain Splicing at IVS2 654 locus (AID 910);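 also: HeLa cells stably carrying EGFP split by mutant beta-globin IVS2-654 intron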
Outline: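 HeLa cells stably expressing EGFP interrupted by β-globin IVS2-654 intron, seeded overnight in Opti-MEM/2% FCS, then treated 2 days at 37 °C. Restored splicing read as total peak GFP intensity per well by laser scanning cytometry (488 nm excitation, 500–520 nm emission); 500 nM antisense PNA as control.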

[3] = Confirmation and Secondary Assay for Modulators of Hemoglobin Beta Chain Splicing at IVS2 705 locus (AID 930);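 also: HeLa cells stably expressing the EGFP-705 splicing reporter; GFP fluorescence per well restored by corrected splicing of the IVS2-705 intron in EGFP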
Outline: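 Stable HeLa line with EGFP disrupted by mutant beta-globin intron 2 (705). Overnight attachment, then 2 days of compound at 37C, 5% CO2. Signal: peak GFP intensity summed over objects 5-250 µm.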

[4] = qHTS Assay for Lipid Storage Modulators (AID 1519; calls by dose curve); conditions: Drosophila S3 cells, BODIPY lipid droplet/cell ratio, laser cytometry, cells loaded with oleic acid; for activity change, negative = inhibition: at 57.5 µM (top of the series)
Outline: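 Cells seeded at 5,000 per well were treated with compounds over a concentration series and loaded with oleic acid (400 uM, as added). Lipid droplet fluorescence (488 nm excitation, 500-530 nm channel) was read by laser-scanning cytometry and normalized to 20 uM Triacsin C.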

[5] = target: Ubiquitin carboxyl-terminal hydrolase 1 (Homo sapiens) (UniProt O94782); test: Inhibitors of USP1/UAF1: Pilot qHTS (AID 504865);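 also: rhodamine fluorescence freed from ubiquitin-rhodamine substrate followed over time; top concentration of the series differs between compounds; nearly all actives have a fitted effect of over 35% in size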
Chain of Ubiquitin carboxyl-terminal hydrolase 1 (Homo sapiens) (O94782 whole entry, looked up): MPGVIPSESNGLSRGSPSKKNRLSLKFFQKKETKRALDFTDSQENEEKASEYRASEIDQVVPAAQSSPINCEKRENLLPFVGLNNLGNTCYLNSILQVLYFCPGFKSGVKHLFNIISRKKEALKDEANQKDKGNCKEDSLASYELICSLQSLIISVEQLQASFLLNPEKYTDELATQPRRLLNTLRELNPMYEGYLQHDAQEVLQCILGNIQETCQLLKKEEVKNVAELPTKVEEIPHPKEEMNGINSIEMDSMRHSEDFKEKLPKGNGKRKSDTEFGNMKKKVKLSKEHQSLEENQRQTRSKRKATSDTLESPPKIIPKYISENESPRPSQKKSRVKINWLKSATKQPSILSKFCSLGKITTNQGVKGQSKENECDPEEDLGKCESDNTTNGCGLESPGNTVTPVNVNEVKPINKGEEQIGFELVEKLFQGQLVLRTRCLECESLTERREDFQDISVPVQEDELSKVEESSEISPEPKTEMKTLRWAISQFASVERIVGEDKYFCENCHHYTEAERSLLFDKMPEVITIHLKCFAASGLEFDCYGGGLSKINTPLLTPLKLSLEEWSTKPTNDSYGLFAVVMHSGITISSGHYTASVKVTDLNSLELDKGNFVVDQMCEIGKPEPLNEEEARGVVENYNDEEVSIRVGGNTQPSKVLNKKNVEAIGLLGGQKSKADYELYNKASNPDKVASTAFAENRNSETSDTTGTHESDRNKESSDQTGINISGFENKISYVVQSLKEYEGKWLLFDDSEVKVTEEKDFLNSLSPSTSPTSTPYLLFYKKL
Outline: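 Deubiquitinase activity followed as kinetic rhodamine fluorescence release from 150 nM Ub-Rho. 1 nM USP1/UAF1 with compound, after 15 min room-temperature preincubation, in HEPES pH 7.8 buffer containing TCEP, EDTA, BSA and Tween-20.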

[6] = measured here: cell count channel max response
[7] = measured here: lipid channel max response

| Compound | Potency [1] | Potency [2] | Potency [3] | activity change, negative = inhibition [4] | max response [4, 6] | max response [4, 7] | Potency [5] |
| --- | --- | --- | --- | --- | --- | --- | --- |
| OCC1O[C@@H](OC2C(O)C(CO)O[C@@]2(CO)O[C@@H]2OC(CO)C(O)C(O)C2O)C(O)C(O)C1O (stereo partly drawn) | inactive | inactive | inactive | 4.82% (inactive) | 0.0409% | 4.57% | inactive |
| CCCCCCCCCCCCCc1ccco1 | inactive | inactive | inactive | 1.58% (inactive) | -6.07% | 3.51% | inactive |
| CC(=O)N[C@H](Cc1c[nH]c2ccccc12)C(N)=O | inactive | inactive | inactive | 4.6% (inactive) | 3.77% | 4.03% | inactive |
| O=C(O)C1(O)CC(O)C(O)C(O)C1 (stereo not drawn) | inactive | inactive | inactive | 2.66% (inactive) | 9.62% | 14.4% | inactive |
| CC(=O)Oc1ccc2c(c1)CCC1C2CC[C@]2(C)C(=O)CCC12 (stereo partly drawn) | inactive | inactive | inactive | -6.33% (inactive) | -13.1% | -17.8% | inactive |
| O=C(Oc1cc(OC(=O)c2ccccc2)c2c(c1)OC(c1ccc(OC(=O)c3ccccc3)c(OC(=O)c3ccccc3)c1)[C@@H](OC(=O)c1ccccc1)C2)c1ccccc1 (stereo partly drawn) | inactive | inactive | inactive | -8.04% (inactive) | 23.3% | 15.7% | inactive |
| CC1C(=O)CCC2[C@]1(C)CCC1[C@]2(C)CC[C@@]2(C)C3CC(C)(C)CC[C@]3(C)CC[C@@]12C (stereo partly drawn) | inactive | inactive | inactive | 2.51% (inactive) | 9.14% | 14.3% | inactive |
| CC1(C)OC2C(CO)OC(n3cnc4c(=O)[nH]c(N)nc43)C2O1 (stereo not drawn) | inactive | inactive | inactive | 4.01% (inactive) | 24% | 28% | inactive |
| Nc1ncnc2c1ncn2C1OC(COP(=O)(O)O)C(O)C1O (stereo not drawn) | inactive | inactive | inactive | 5.46% (inactive) | 29.6% | 41.9% | inactive |
| CC(C)CCCC(C)C1CCC2C3CC=C4CC(O)CC[C@@]4(C)C3CC[C@@]12C (stereo partly drawn) | inactive | inactive | inactive | 2.88% (inactive) | -11.4% | -8.92% | inactive |
| C=C(C)C1COc2cc3oc(=O)ccc3cc2O1 (stereo not drawn) | inactive | inactive | inactive | 14.3% (inactive) | 12.5% | 28.8% | inactive |
| Cn1c(=O)[nH]c2nc[nH]c2c1=O | inactive | inactive | inactive | 5.61% (inactive) | 14% | 22.4% | inactive |
| NCC1CCCCC1CC(=O)O (stereo not drawn) | inactive | inactive | inactive | 5.88% (inactive) | 16.7% | 26.7% | inactive |
| NCCC(O)C(=O)NC1C[C@@H](N)[C@H](O[C@@H]2OC(CN)C(O)C(O)C2O)C(O)[C@H]1O[C@H]1OC(CO)C(O)C(N)C1O (stereo partly drawn) | inactive | inactive | inactive | 7.58% (inactive) | 23.7% | 35.1% | inactive |
| CC(C(=O)O)C1CCC2C3CC=C4CC(O)CC[C@@]4(C)C3CC[C@]12C (stereo partly drawn) | inactive | inactive | inactive | 4.4% (inactive) | 6.91% | 12.2% | inactive |
| CS(=O)(=O)c1ccc(C(O)C(CO)NC(=O)C(Cl)Cl)cc1 (stereo not drawn) | inactive | inactive | inactive | 6.29% (inactive) | 3.52% | 13.6% | inactive |
| COC(=O)C(C)c1ccc(C(=O)c2cccs2)cc1 (stereo not drawn) | inactive | inactive | inactive | 9.81% (inactive) | -1.55% | 12.4% | inactive |
| CCC(/C=C/C(C)C1CCC2C3CC=C4CC(O)CC[C@@]4(C)C3CC[C@@]12C)C(C)C (stereo partly drawn) | inactive | inactive | inactive | -0.637% (inactive) | 13.1% | 13.6% | inactive |
| C[C@@H]1OC(OC2CC[C@@]3(C)C(CC[C@@]4(C)C3CC=C3C5CC(C)(C)CC[C@]5(C(=O)OC5OCC(O)[C@@H](O)[C@@H]5OC5O[C@@H](C)[C@H](O[C@H]6OC(CO)C(O)C(O)C6O)C(O)C5O)C(O)C[C@@]34C)C2(C)C)C(O)C(O)[C@H]1OC1OCC(O)C(O)[C@H]1O (stereo partly drawn) | inactive | inactive | inactive | 1.15% (inactive) | -28.2% | -26.8% | inactive |
| CC(=O)O[C@]1(C)CC[C@]23CC1C(C)(C)C2CC[C@@H]3C (stereo partly drawn) | inactive | inactive | inactive | 3.63% (inactive) | 7.64% | 13.6% | inactive |
| CC(C)C(NC(=O)C(Cc1ccc(O)cc1)NC(=O)C(NC(=O)C(F)(F)F)C(C)C)C(=O)O (stereo not drawn) (Tfa-Val-Tyr-Val-OH; configuration not given here) | inactive | inactive | inactive | 4.31% (inactive) | 0.432% | 4.35% | inactive |
| C[C@@]12CCC3c4ccc(OS(=O)(=O)O)cc4CCC3C1CCC2O (stereo partly drawn) | inactive | inactive | inactive | 4.64% (inactive) | 6.41% | 9.99% | inactive |
| CC1=C2C(O)C(=O)OC3CC4C(C)(C)C(=O)C=C[C@]4(C)C(CC1)[C@@]23C (stereo partly drawn) | inactive | inactive | inactive | 3.51% (inactive) | 17.8% | 24.5% | inactive |
| CC(C)CCCC(C)C1CCC2C3CC[C@H]4CC(=O)CC[C@@]4(C)C3CC[C@@]12C (stereo partly drawn) | inactive | inactive | inactive | 1.96% (inactive) | 8.57% | 10.7% | inactive |
| O=C(O)c1ccc2c(c1)OCO2 | inactive | inactive | inactive | 6.55% (inactive) | 14.4% | 22.7% | inactive |

| Compound | Potency [1] | Potency [2] | Potency [3] | activity change, negative = inhibition [4] | max response [4, 6] | max response [4, 7] | Potency [5] |
| --- | --- | --- | --- | --- | --- | --- | --- |
| CCC(C(N)=O)c1ccccc1 (stereo not drawn) | inactive | inactive | inactive | 9.01% (inactive) | 9.46% | 21.9% | inactive |
| CC(CCC(=O)O)C1CCC2C3CC(O)[C@@H]4CC(O)CC[C@]4(C)C3CC[C@@]12C (stereo partly drawn) | inactive | inactive | inactive | 6.93% (inactive) | 12.9% | 20.4% | inactive |
| COc1cc(-c2coc3cc(OC)c(OC)c(OC)c3c2=O)cc(OC)c1OC | inactive | inactive | inactive | 2.36% (inactive) | 17.7% | 21.5% | inactive |
| CC(=O)OC1CCC2(C)C(=CC=C3C2CCC2(C)C3CCC2C(C)/C=C/C(C)C(C)C)C1(C)C (stereo not drawn) | inactive | inactive | inactive | 1.79% (inactive) | 12.2% | 14.9% | inactive |
| NC(N)=NCCCC(NC(=O)C(N)Cc1ccc(O)cc1)C(=O)O (stereo not drawn) | inactive | inactive | inactive | 5.19% (inactive) | 20.9% | 29% | inactive |
| NC(CSCSCC(N)C(=O)O)C(=O)O (stereo not drawn) | inactive | inactive | inactive | 1.54% (inactive) | 7.28% | 12.4% | inactive |
| CCC(CCC(C)C1CCC2C3CC=C4CC(OC(C)=O)CC[C@@]4(C)C3CC[C@@]12C)C(C)C (stereo partly drawn) | inactive | inactive | inactive | 5.75% (inactive) | 28.8% | 28.4% | inactive |
| COc1cc(-c2coc3cc(O[C@H]4OC(CO)C(O)C(O)C4O)c(OC)c(O)c3c2=O)cc(O)c1OC (stereo partly drawn) | inactive | inactive | inactive | 7.43% (inactive) | 6.4% | 13.8% | inactive |
| O=c1oc2ccccc2cc1O | inactive | inactive | inactive | 6.16% (inactive) | 4.09% | 13.1% | inactive |
| CC(=O)OCC(OC(C)=O)C(OC(C)=O)C(OC(C)=O)C(OC(C)=O)C(COC(C)=O)OC(C)=O (stereo not drawn) | inactive | inactive | inactive | 10.5% (inactive) | 5.07% | 17.8% | inactive |
| NCC1OC(OC2C(N)CC(N)[C@@H](O)[C@@H]2OC2O[C@H](CO)[C@@H](O[C@@H]3OC(CN)C(O)C(O)C3N)C2O)C(N)C(O)C1O (stereo partly drawn) | inactive | inactive | inactive | 9.63% (inactive) | 15.6% | 30% | inactive |
| C[C@@H]1OC(OC2C(OC3CC[C@@]4(C)C5CC=C6C7CC(C)(C)CC[C@@]7(C(=O)O)CCC6(C)C5(C)CCC4[C@]3(C)CO)OCC(O)C2O)C(O)C(O)C1O (stereo partly drawn) | inactive | inactive | inactive | 3.66% (inactive) | 9.24% | 14.3% | inactive |
| CCOc1ccc(C(=O)c2ccc(OC)c(O)c2O)cc1 | inactive | inactive | inactive | 7.45% (inactive) | 6.67% | 16.2% | inactive |
| COc1ccccc1/C=C\C(=O)O | inactive | inactive | inactive | -2.1% (inactive) | 4.2% | 4.2% | inactive |
| CC1CCC(C(C)C)[C@H](OC(=O)c2ccccc2)C1 (stereo partly drawn) | inactive | inactive | inactive | 5.46% (inactive) | 10.9% | 15.1% | inactive |
| COC1C(O)C(O)C(O)C(O)C1O (stereo not drawn) | inactive | inactive | inactive | 5.15% (inactive) | 13.2% | 22.7% | inactive |
| CON | inactive | inactive | inactive | 4.31% (inactive) | 12.5% | 21.6% | inactive |
| CCCC(NC(C)C(=O)N1C(C(=O)O)CC2CCCCC21)C(=O)OCC (stereo not drawn) | inactive | inactive | inactive | 9% (inactive) | 4.3% | 11.7% | inactive |
| CCC(C)C(NC)C(=O)O (stereo not drawn) | inactive | inactive | inactive | 5.09% (inactive) | 17.4% | 24.1% | inactive |
| CC(=O)OCC(=O)[C@]1(O)C(OC(C)=O)CC2C3CCC4=CC(=O)C=C[C@@]4(C)[C@]3(F)C(O)C[C@]21C (stereo partly drawn) | inactive | inactive | inactive | 2.18% (inactive) | 7.55% | 12.5% | inactive |
| COc1ccc2c(c1OC)OCC(c1ccc(OC)c(OC)c1OC)C2 (stereo not drawn) | inactive | inactive | inactive | 9.26% (inactive) | 12.7% | 23.2% | inactive |
| CC12CCC3C(CC3(C)C)C(C)(CCC1=O)O2 (stereo not drawn) | inactive | inactive | inactive | 8.76% (inactive) | 19% | 26.9% | inactive |
| CC(=O)/C(=C\c1ccccc1)CC(=O)O | inactive | inactive | inactive | 9.42% (inactive) | 12.7% | 23.6% | inactive |
| COc1c(O)cccc1O | inactive | inactive | inactive | 5.35% (inactive) | -1.6% | 5.81% | inactive |

Source: PubChem BioAssay (NCATS)
